# From PubChem
# ERK EGF block = blocks ERK signaling stimulated by EGF; HEK293-V1b, EGF-stimulated phospho-ERK AlphaScreen; Potency, µM (series often up to 11.5 µM), actives largely listed as inhibitors; actives 0.41% (n = 130,000); AID 1454; active = well fitted inhibition curve with a large enough effect; also: nearly all actives have a fitted effect of over 55% in size
#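 Readout: AlphaScreen signal for phosphorylated ERK in lysed HEK293 cells stably expressing V1b. Stimulus 25 nM EGF, 5 min, following 30 min compound exposure. Data scaled to DMSO basal and full EGF activation.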
# A number is an active result; - = inactive. The full list was thinned out, with hits kept by preference.
SMILES,ERK EGF block
COc1ccccc1S(=O)(=O)c1ccccc1[N+](=O)[O-],-
O=[N+]([O-])c1ccccc1S(=O)(=O)NCC1CCC(CNCC2CCc3ccccc3C2)CC1 (stereo not drawn),-
COc1ccc(C(=O)[C@]2(C)C=C(c3ccc(OC)cc3)[C@H](C)C2)cc1,-
Cc1cccc(CNc2ncncc2-c2ccc3c(c2)OCO3)c1,-
CC1CC1C(=O)OCC(=O)Nc1ccc(N=Nc2ccccc2)cc1 (stereo not drawn),20µM
Cc1cc(C(C)(C)C)ccc1OCCCCN1CCCC1,-
COc1ccccc1C(=O)N/C(=N/c1nc(C)cc(C)n1)Nc1ccccc1,-
Clc1ccccc1-c1nnc2n1CCCCC2,-
NC[C@H](O)c1ccc(O)c(O)c1,-
CCN(CC)c1ccc(/C=N/N=C(c2ccccc2)c2ccccc2)c(O)c1,-
CN(CCC#N)C(=O)CC(Cc1ccccc1)C1CCOC(C)(C)C1 (stereo not drawn),-
CC/C=C\C/C=C\C/C=C\C/C=C\C/C=C\CCC(=O)O[C@H](COCCCCCCCCCCCCCCCC)COP(=O)([O-])OCC[N+](C)(C)C,-
COc1ccccc1CNc1ncncc1-c1ccc(N(C)C)cc1,20µM
CCCn1c(-c2ccc(F)cc2)nc2c(NCCCN(CC)CC)nc(C)nc21,-
Cn1cccc1/C=N/N1CCN(c2ccccn2)CC1,-
COC(=O)c1cccc(NC(=O)c2ccccc2)c1,-
COc1ccc(C(=O)Oc2cccc(Nc3ncnc4ccccc34)c2)cc1OC,25µM
CCCn1c(C)nc2c(Nc3ccccc3)nc(C)nc21,-
COc1ccccc1N1CCN(/N=C/c2cccc(OC)c2O)CC1,-
C=C(C(=O)OCC)C(=O)c1ccccc1,-
CCC1=C2CC[C@H]3C(=O)N(C)C(=O)[C@H]3[C@H]2[C@@]2(C)C(=NCC(=O)OC)OC(=O)N2C1=O,-
CC1(C)CC(C(CCN(Cc2ccccc2)C(=O)c2ccco2)c2ccc(F)cc2)CCO1 (stereo not drawn),22µM
CCCC[C@@H]1C[C@H]1C(NC(=O)c1cccs1)c1ccc(-c2ccccc2)cc1 (stereo partly drawn),-
Cc1ccc(O)c(N=Nc2ccc(S(=O)(=O)N3CCOCC3)cc2)c1,-
COC(=O)c1c(NC(=O)c2ccc(OC(C)C)cc2)sc2c1CC(C)(C)NC2(C)C,28µM
SMILES,ERK EGF block
O=C(O)c1ccc(/C=C2\SC(=S)N(Nc3ccccc3)C2=O)cc1,-
Cc1cccc(NC(c2ccc(C)s2)c2ccc3ccc(C)nc3c2O)n1 (stereo not drawn),-
COC(=O)c1ccc(C(NC(=O)OCc2ccccc2)/C(F)=C/[C@@H](C)C(=O)NCCc2c[nH]c3ccc(OC)cc23)cc1 (stereo partly drawn),-
CC(=O)N(c1ccccc1C)C1CCCC1,-
COc1ccc(C(=O)C[n+]2cccc(C)c2C)cc1[N+](=O)[O-],-
Cc1cccc(-c2cc3nc(C)cc(C)n3n2)c1,-
COc1cc2ncnc(NCCCN3CCOCC3)c2cc1OC,-
Cc1cc2ccccn2c1C(=O)c1ccc(NN)c([N+](=O)[O-])c1,25µM
CCN1/C(=C2\C(=O)N(c3ccccc3)N=C2C)C=Cc2cc(C)ccc21,-
CC(C)NC(=O)c1ccc(C(C)C)cc1,-
Nc1ccc(N=Nc2ccccc2)c(N)n1,-
CNC1C(O)[C@@H]2OC(O[C@@H]3C(O)C(O)C(N)C[C@H]3N)C(N)C[C@H]2O[C@H]1O[C@@H]1OC(CO)C(N)C(O)C1O (stereo partly drawn),-
CN(C)CCCNc1ncnc2scc(-c3ccccc3)c12,-
COc1ccc(N2CCN(C(=S)Nc3ccc(C)cc3C)CC2)cc1,-
c1coc(CNc2ncnc3[nH]ncc23)c1,-
COc1c(C2=CC(=O)N(C)C2=O)c2c(n1C)C(=O)c1ccccc1C2=O,-
CC1(C)CC[C@]2(C(=O)O)CC[C@]3(C)C(=CC[C@@H]4[C@@]5(C)CC[C@H](O)C(C)(C)[C@@H]5CC[C@]43C)[C@@H]2C1,-
COc1cc2c(cc1NC(=O)c1ccc(C)c([N+](=O)[O-])c1)oc1ccccc12,-
COc1ccc(N2CCN(C(=S)NCc3ccc(C)cc3)CC2)cc1,-
O=C(O)c1ccc(Sc2nnc3ccccn23)c([N+](=O)[O-])c1,-
COC(=O)C1CC1C(NC(=O)[C@@H]1CCCN1)c1ccccc1 (stereo partly drawn),-
C=N[C@H](C(=O)N[C@@H]1C(=O)N2[C@@H]1SC(C)(C)[C@@H]2C(=O)O)c1ccccc1,-
CCCCCCCC1=CC2=C(Cl)C(=O)C(C)(OC(C)=O)C(=O)C2=CN1C (stereo not drawn),-
CCn1ccnc1CN1CCc2c([nH]c3ccccc23)C1C(C)(C)C (stereo not drawn),32µM
COc1ccc2c(=O)cc(-c3ccc(O)cc3)oc2c1,-
SMILES,ERK EGF block
Cn1cccc1C(=O)N1CCC[C@@]2(CCN(c3ccncc3)C2)C1,-
CC(=O)c1cccc2c(O)c(C3=Nc4ccccc4C3=O)[nH]c12,25µM
O=c1c(-c2ccccc2)coc2cc(O)cc(O)c12,-
CCC/C=C(\CCC)C(NC(=O)c1cccs1)c1ccc(C(=O)OC)cc1 (stereo not drawn),-
O=C(N/N=C/c1ccccc1C(=O)O)c1ccc(COc2cccc3cccnc23)cc1,-
O=C(Nc1cccc(F)c1)N1CC[C@@]2(CCCN(C(=O)c3ccncc3)C2)C1,-
Nc1nc(-c2ccccc2)c(N=Nc2cccc3ccccc23)s1,20µM
COc1cc(NC(=O)c2cc3cccc(OC)c3o2)cc(C(=O)Nc2cccc(C(F)(F)F)c2)c1,-
CC(=O)Nc1ccc(Nc2ncnc3ccccc23)cc1,-
Cc1nc(Nc2ccccc2)c2nc(-c3ccccc3)n(CCCN3CCCCC3C)c2n1 (stereo not drawn),-
O=C(CCc1nnc(-c2ccc3c(c2)OCO3)o1)N1CCC(c2ccc(F)cc2)C1 (stereo not drawn),-
COc1ccc(C(=O)N2CCC3(CC2)CCN(c2cccc(-c4ccccc4)c2)CC3)cc1,-
COCCN1C(=O)/C(=C/c2ccc(N3CCCC3)cc2C)SC1=S,22µM
Cc1ccccc1S(=O)(=O)Nc1ncnc2scc(-c3ccccc3)c12,-
O=P(COCCOCCOCP(=O)(c1ccccc1)c1ccccc1)(c1ccccc1)c1ccccc1,-
CN(C)c1ccnc2c[cH-]cc12.[Fe].c1ccc(-[c-]2[c-](-c3ccccc3)[c-](-c3ccccc3)[c-](-c3ccccc3)[c-]2-c2ccccc2)cc1 (stereo not drawn),3.2µM
CCCC[C@@H]1C[C@H]1C(NC(=O)c1ccccc1)c1ccc(C(F)(F)F)cc1 (stereo partly drawn),-
COCCNc1cc(-c2ccccc2C(F)(F)F)ncn1,-
N[C@@H](C(=O)O)[C@H](CC(=O)O)c1ccc(Cl)cc1,-
